For three compounds, outcome and AC50 results are on record in PubChem BioAssay (EPA / NIEHS).

Where “and” joins values, the source holds several entries; their conditions need not be identical. Identical values can stand only once. Inconclusive results are not listed. Calls of active or inactive are those of the source. Rule for the calls: active = hit-call score of the fitted dose curve at least 0.9, where 1 is the maximum; inconclusive = response in the unintended direction; inactive = score below 0.9.

Assay [1] is described as follows: CCTE_Mundy_HCI_iCellGluta_NOG_NeuriteLength: CCTE's Neurite Outgrowth Assay in iCellGluta cells for Neurite Length, Mundy Lab (AID 2284318). In a few lines:
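Automated high-content imaging of betaIII-tubulin (Alexa Fluor-488) and Hoechst-stained cells gave neurite length, normalized to the DMSO baseline.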

Assay [2] can be described thus: VALA_TUBHUV_Antagonist_TubuleLength: VALA Sciences human Umbilical Vein Endothelial Tubule Formation (TUBHUV) Antagonism Assay (AID 2284325). In a few lines:
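Tubule length was imaged via CD31 immunofluorescence after a further 3-day compound exposure in 10 ng/ml VEGF, following 3-day pre-culture of HUVEC with HDF at 1:3. Vehicle 0.1% DMSO; suramin (100 uM) inhibition control.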

The nature of assay [3]: VALA_MIGHUV1_ScratchOnly_CellCount: Viability Assessment in the VALA Sciences human Umbilical Vein Endothelial Cell Migration (MIGHUV) Assay, Scratch Wound Inhibited Recovery (AID 2284327). In a few lines:
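Hoechst-stained nuclei in the scratch wound were counted by high-content imaging after a 24 h recovery period. Scratched HUVEC monolayers received 6-point concentration series, triplicate, in 0.1% DMSO, fit against DMSO.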

In the case of `CC[C@H]1OC(=O)[C@H](C)[C@@H](O[C@H]2C[C@@](C)(OC)[C@@H](O)[C@H](C)O2)[C@H](C)[C@@H](O[C@@H]2O[C@H](C)C[C@H](N(C)C)[C@H]2O)[C@](C)(O)C[C@@H](C)C(=O)[C@H](C)[C@@H](O)[C@]1(C)O`, the result in assay [1] was inactive.

For `O=P(OC(CCl)CCl)(OC(CCl)CCl)OC(CCl)CCl`, the compound was classed as inactive in assay [1].

Consider `CC(C)c1cccc(C(C)C)c1N1C(=O)c2ccc(O)cc2C1=O`, for which the AC50 was 10.7 µM (active) and 50 µM (active) in assay [2]; 11.7 µM (active) in assay [3].

Broadly, the AC50 is the concentration giving half of the maximal activity seen.
